Data published in PubChem BioAssay.

experiment: JC-1 mitochondrial potential readout, lung cancer cells – cell-based, A549, JC-1 fluorescence, basal, 24 h, 100 nL, profiling panel (AID 1138); conditions: higher = more signal;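 also: A549 lung adenocarcinoma cells under basal conditions with no added stimulus; test concentration not given here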

Row | Structure (SMILES) | z-score
1 | Cc1ccc(S[C@]2(C(=O)NCCCN(C)C)CC(=O)N(C3CCCCC3)[C@@H]2c2ccc(CO)cc2I)cc1 | 3.41
2 | O=C1C2C=CC(C(O)C#Cc3ccccc3)N(Nc3ccccc3)C2C(=O)N1c1ccccc1 (stereo not given) | -0.136
3 | O=C1NC(=O)C2C1C=CC(C(O)C=Cc1ccc([N+](=O)[O-])cc1)N2Nc1ccccn1 (stereo not given) | 0.361
4 | Cc1ccc(S(=O)(=O)N[C@H]2COC(=O)CC=C[C@H](C)COC(=O)N[C@@H](C)C(=O)CC=C[C@@H]2C)cc1 | 0.204
5 | Cc1ccc(N2C(=O)c3ccccc3[C@](C)(C(=O)NCC(C)C)[C@@H]2c2ccc(CO)cc2)nc1 | -0.393
6 | O=C1C2C=CC(C(O)c3ccccc3)N(n3cnnc3)C2C(=O)N1Cc1ccccc1 (stereo not given) | 0.348
7 | COc1cc([C@@H]2N[C@H](C(=O)O)Cc3c2[nH]c2ccccc32)cc(OC)c1OC | 0.559
8 | C=CCNC(=O)[C@H]1[C@@H]2C(=O)O[C@@H](c3ccccc3)[C@@H](c3ccccc3)N2[C@@H](c2ccc(O)cc2)[C@]12C(=O)Nc1ccc(C#CCNC(N)=O)cc12 | -0.171
9 | CCC#CCN(Cc1ccccc1Br)[C@H](/C=C/c1ccccc1)[C@@H](O)Cc1ccccc1 | -0.565
10 | CCCC=C(CCC)[C@@H](NC(=O)c1ccccc1)c1ccccc1 | -1.52
11 | CO[C@H]1O[C@H](CO)[C@@H](OC(=O)CCc2ccccc2)[C@@H]2OC(=O)[C@H](Cc3cccc(Br)c3)C/C=C/C[C@@H](Cc3cccc(Br)c3)C(=O)O[C@@H]12 | 0.309
12 | C=CCC(OC(C)=O)[C@@H]1[C@@H](N(Cc2cccc3ccccc23)C(=O)c2ccc(C)cc2)c2cc(OCCCO)ccc2N1C(=O)c1ccc(-c2ccccc2)cc1 (stereo not given in full) | 2.6
13 | Cc1ccc(N2C(=O)c3ccccc3[C@](C)(C(=O)O)[C@@H]2c2ccc(CO)cc2)nc1 | 1.08
14 | C[C@@H]1CC[C@H]2C(=O)N3[C@@H](CC[C@@H](C)[C@@H]3c3cccc(N4CCOCC4)c3)C(=O)N2[C@H]1c1cccc(N2CCOCC2)c1 | 1.05
15 | Cc1ccc(S[C@]2(C(=O)NCCN3CCOCC3)CC(=O)N(C3Cc4ccccc4C3)[C@@H]2c2ccc(CO)cc2I)cc1 | 1.3
16 | N#Cc1ccc(NN2C(C(O)c3ccc(I)cc3)C=CC3C(=O)N(c4ccccc4)C(=O)C32)cc1 (stereo not given) | 1.96
17 | CCOC(=O)[C@H]1C/C=C/C[C@H](C(=O)OCC)C(=O)O[C@H]2[C@@H](OC)O[C@H](CO)[C@@H](OC(=O)Nc3ccc(Br)cc3)[C@@H]2OC1=O | -2.32
18 | C[C@@H]1C=CCC(=O)OC[C@H]2O[C@@H](C=C[C@@H]2O)[C@H](C)C=CCC(=O)OC[C@H]2O[C@H]1C=C[C@@H]2O | 0.307
19 | CO[C@@H]1COC(=O)[C@H](C)NC(=O)CC=C[C@@H](C)[C@H](NS(=O)(=O)c2ccc(C)cc2)COC(=O)CC=C[C@@H]1C | 1.43
20 | C=C(CCCC)/C(=C/C[C@@H](OC(=O)c1ccncc1)c1cccc(OCCO)c1)c1cc(C(=O)OC)ccc1OC | 4.97
21 | [N-]=[N+]=NCc1ccccc1C[C@]1(C(N)=O)N=C(c2ccc(OCCCO)cc2)O[C@H]1c1ccccc1CN=[N+]=[N-] | 1.3
22 | CCCCO[C@H]1C[C@H]2C(Br)=C[C@@]1(CO)C(=O)[C@]21CO1 | 0.826
23 | CC(C)N1CC=CC23O[C@@H]4/C=C\CCCOC(=O)C4[C@H]2C(=O)N(CCCCCO)[C@@H]3C1=O (stereo not given in full) | 3.68
24 | CO[C@@H]1COC(=O)[C@H](C)NC(=O)CC=C[C@@H](C)[C@H](OC)COC(=O)[C@H](C)NC(=O)CC=C[C@H]1C | 1.64
25 | CCOC(=O)C[C@H]1[C@H](OC(=O)Cc2ccc3c(c2)OCO3)[C@@H](NC(=O)c2ccc3ccccc3c2)c2cc(OCCCO)ccc2N1C(=O)Cc1ccc(OC)cc1 | 0.751
26 | CCCN1C(=O)[C@@]2(CCS(=O)(=O)c3ccccc3)N=C(c3ccc(OCCCO)cc3)O[C@H]2c2ccccc21 | 0.782
27 | CCCC[C@@H]1C[C@H]1[C@@H](NC(=O)c1cccs1)c1ccc(Cl)cc1 | -0.363
28 | C[C@H]1COC(=O)[C@@H]2CCCN2C(=O)[C@@H](C)COC(=O)[C@@H]2CCCN2C1=O | 1.05
29 | [N-]=[N+]=NCc1ccccc1C[C@@]1(C(=O)O)N=C(c2ccc(OCCCO)cc2)O[C@@H]1c1ccccc1N=[N+]=[N-] | 0.376
30 | O=C1C2C=CC(C(O)C(c3ccccc3)c3ccccc3)N(Nc3ccc([N+](=O)[O-])cc3)C2C(=O)N1c1ccccc1 (stereo not given) | -0.351
